Laboratory results published in PubChem BioAssay (NCI).
The panel holds about 83,000 compounds, 20% with a hit somewhere; the sample as a whole holds those more often.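 How to read the values: 0–100, growth inhibition (40 = 60% inhibited); 0, no net growth; -100 to 0, cell death (-40 = 40% of starting cells died; -100 = all dead).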 The source made the active and inactive calls. How the source made its calls: active means growth percent below 10; inactive means the rest.

What was measured:
Test in all cases: NCI-60 one-dose screen, 48 h (100 = growth as untreated, 0 = no growth, -100 = all killed)
Settings in all cases: 10 µM unless noted
SR leukemia = system: SR leukemia
RPMI-8226 leukemia = system: RPMI-8226 leukemia
OVCAR-8 ovarian = system: OVCAR-8 ovarian
OVCAR-5 ovarian = system: OVCAR-5 ovarian
OVCAR-4 ovarian = system: OVCAR-4 ovarian
SK-OV-3 ovarian = system: SK-OV-3 ovarian
OVCAR-3 ovarian = system: OVCAR-3 ovarian
HS 578T breast = system: HS 578T breast
NCI/ADR-RES ovarian = system: NCI/ADR-RES ovarian
T-47D breast = system: T-47D breast
BT-549 breast = system: BT-549 breast
MDA-MB-435 melanoma = system: MDA-MB-435 melanoma
SW-620 colon = system: SW-620 colon
MCF7 breast = system: MCF7 breast
HCT-116 colon = system: HCT-116 colon
HCC-2998 colon = system: HCC-2998 colon
KM12 colon = system: KM12 colon
IGROV1 ovarian = system: IGROV1 ovarian

Measured: growth

Cc1ccc(-c2nc(-c3cn(C)c4ncccc34)cs2)cc1
active: SR leukemia 3.67% [100 µM] | RPMI-8226 leukemia -7.33% [100 µM] | OVCAR-8 ovarian -3.32% [100 µM] | OVCAR-5 ovarian -5.34% [100 µM] | OVCAR-4 ovarian -21.5% [100 µM] | SK-OV-3 ovarian -33.7% [100 µM] | OVCAR-3 ovarian -28.5% [100 µM] | NCI/ADR-RES ovarian -24.9% [100 µM] | T-47D breast -3.08% [100 µM] | BT-549 breast -42.1% [100 µM] | MDA-MB-435 melanoma -39.5% [100 µM] | SW-620 colon -11.6% [100 µM] | MCF7 breast -18% [100 µM] | HCT-116 colon -73.1% [100 µM] | HCC-2998 colon -67.9% [100 µM] | KM12 colon -55.5% [100 µM]
inactive: HS 578T breast 13.7% [100 µM]

CCN1CCN(C(=O)[C@]23CC[C@@H](C)[C@H](C)[C@@H]2C2=CC[C@@H]4[C@@]5(C)C/C(=C/c6cccnc6)C(=O)C(C)(C)[C@@H]5CC[C@@]4(C)[C@]2(C)CC3)CC1
inactive: OVCAR-8 ovarian 32.6% | OVCAR-5 ovarian 56.7% | OVCAR-4 ovarian 26.7% | SK-OV-3 ovarian 54.3% | OVCAR-3 ovarian 25.9% | HS 578T breast 25.2% | T-47D breast 22% | BT-549 breast 41.2% | MDA-MB-435 melanoma 24% | SW-620 colon 13.3% | HCT-116 colon 10.3% | HCC-2998 colon 19.6% | KM12 colon 18.2%
active: SR leukemia -4.44% | RPMI-8226 leukemia -15.2% | MCF7 breast 8.54%

O=S1(=O)C=C(c2ccccc2)C(c2ccccc2)=C1
active: SR leukemia -3.82% | RPMI-8226 leukemia 4.61% | OVCAR-8 ovarian 6.07% | OVCAR-3 ovarian -86% | HS 578T breast -5.2% | NCI/ADR-RES ovarian 8.7% | T-47D breast -63.4% | SW-620 colon -82.9% | MCF7 breast 6.2% | HCT-116 colon -74.8%
inactive: OVCAR-5 ovarian 85.1% | OVCAR-4 ovarian 27.6% | SK-OV-3 ovarian 88.8% | BT-549 breast 79.6% | MDA-MB-435 melanoma 25.4% | HCC-2998 colon 15.5% | KM12 colon 16.5%

COc1cccc(/C=C/C(=O)c2cccc(Nc3nc(Nc4ccccc4)nc(Nc4ccccc4)n3)c2)c1
active: RPMI-8226 leukemia -55.2%
inactive: SR leukemia 42.4% | OVCAR-8 ovarian 77.7% | OVCAR-5 ovarian 89% | OVCAR-4 ovarian 84.1% | SK-OV-3 ovarian 101% | OVCAR-3 ovarian 76.6% | HS 578T breast 81.5% | NCI/ADR-RES ovarian 83.4% | T-47D breast 53.5% | BT-549 breast 99% | MDA-MB-435 melanoma 91.4% | SW-620 colon 40.5% | MCF7 breast 21.9% | HCT-116 colon 12.8% | HCC-2998 colon 21.6% | KM12 colon 62.8%

CSC(SC)=C(C#N)c1nc2ccccc2s1
inactive: SR leukemia 81.2% | RPMI-8226 leukemia 25% | OVCAR-8 ovarian 70.2% | OVCAR-5 ovarian 72.5% | OVCAR-4 ovarian 68.1% | SK-OV-3 ovarian 19.6% | IGROV1 ovarian 49.3% | OVCAR-3 ovarian 70% | HS 578T breast 77.1% | T-47D breast 33.2% | BT-549 breast 13.1% | MDA-MB-435 melanoma 76.5% | SW-620 colon 81.5% | MCF7 breast 47.3% | HCT-116 colon 14.2% | HCC-2998 colon 82.2% | KM12 colon 58.3%
